Screening data deposited in PubChem by The Scripps Research Institute Molecular Screening Center.
Hits are enriched below; roughly 4.5% of the tested compounds scored in any of these assays.
hcDAF12 agonist: activates DAF-12 receptor from parasite H. contortus; HEK293 hcDAF-12 lit1-tk-luc reporter, luminescence; 0% DMSO, 100% Δ7-dafachronic acid; activation, % at 6.8 µM; actives 1.4% (n = 370,000); AID 652067;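 active means activation above the mean of all tested compounds plus 3 SD, cut at about 5.5% in these data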;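 further: 100% = response to 3 µM Δ7-dafachronic acid high control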
DAX1 inh-1: DAX1 (NR0B1) inhibition, primary screen. HEK293T StAR-luciferase reporter, SF-1/DAX-1 repression relief. inhibition, % at 6.8 µM. actives 1.1% (n = 370,000);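 active means inhibition above the mean over all tested compounds plus 3 SD, cut at about 3.6% in these data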;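 further: 0% = DAX-1 cells with DMSO and 100% = cells lacking DAX-1 with DMSO; higher inhibition means more luminescence from relief of DAX-1 repression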
ssDAF12 agonist: activates DAF-12 receptor from parasite S. stercoralis | HEK293 ssDAF-12/GRIP1 lit1-tk-luc reporter, luminescence; % of 3 µM dafachronic acid response | activation, % at 6.8 µM | actives 1% (n = 370,000) | AID 652126;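 active means activation above the mean over all tested compounds plus 3 SD, cut at about 0.9% in these data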;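 further: 0% = DMSO-only wells and 100% = 3 µM delta7-dafachronic acid wells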
GAA850 FXN act: frataxin GAA850 promoter activation; actives 0.56% (n = 360,000); activation, % at 6 µM; HEK293 lucGAA850 FXN promoter luciferase reporter, 24 h; percent of 10 µM SAHA response;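 active means activation above the average of all compounds screened plus 3 SD, cutoff fixed separately per campaign, cut at about 7.5% in these data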;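 further: 0% = DMSO wells and 100% = 10 µM SAHA wells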
hgDAF12 agonist: agonists of H. glycines DAF-12 nuclear receptor; AID 687014; actives 1.8% (n = 370,000); HEK293 GAL4-hgDAF12 UAS-luciferase reporter, agonist luminescence; normalized to butyrate control; activation, % at 6.8 µM;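 active means activation above a cutoff set at the mean of all screened compounds plus 3 SD, cut at about 10% in these data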;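 further: 0% = DMSO wells and 100% = sodium butyrate wells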
DAX1 inh-2: inhibits human nuclear receptor DAX1; P51843; HEK293 Gal4-DAX1 luciferase reporter, luminescence; inhibition, % at 6.75 µM; actives 0.99% (n = 340,000);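 active means inhibition above the mean over all tested compounds plus 3 SD, cut at about 4.2% in these data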;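 further: 0% = DAX1-transfected cells with DMSO and 100% = empty-vector control cells with DMSO; inhibition shows as a rise in luminescence from relieved DAX1 repression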
Target sequence (P51843 207-470 limits assumed): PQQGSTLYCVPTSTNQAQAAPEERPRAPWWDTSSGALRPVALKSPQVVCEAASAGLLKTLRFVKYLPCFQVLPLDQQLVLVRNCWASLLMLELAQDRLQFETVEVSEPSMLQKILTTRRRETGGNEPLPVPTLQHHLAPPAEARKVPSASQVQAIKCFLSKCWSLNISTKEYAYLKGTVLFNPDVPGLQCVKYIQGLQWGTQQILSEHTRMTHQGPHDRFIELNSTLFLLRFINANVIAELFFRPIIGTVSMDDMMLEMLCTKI
Starred values were filed as active, the others as inactive; nt = not tested or not shown.

SMILES	hcDAF12 agonist	DAX1 inh-1	ssDAF12 agonist	GAA850 FXN act	hgDAF12 agonist	DAX1 inh-2
CC(C)(C)C(=O)NC1CCCCN(Cc2cccc(C(F)(F)F)c2)C1=O (stereo unspecified)	-4.3	-3.2	-1.9	nt	-2.8	nt
O=C(CN1C(=O)c2ccccc2S1(=O)=O)NC1CCCCCC1	0.8	-0.3	-1.2	2.2	12.5*	6.2*
CC1(C)CC2CC(C)(CN2C(=O)COC(=O)c2n[nH]c(=O)c3ccccc23)C1 (stereo unspecified)	-1.3	0.5	-0.7	-0.2	0.8	4.4*
C/C(=C/c1c[n+](Cc2ccc3c(c2)OCO3)c(N)[nH]1)Cn1[nH]c(=O)n(-c2ccccc2)c1=O	1.7	-0.7	-1.1	nt	0.3	nt
O=C(O)c1ccc(NC(=O)c2ccccc2NC(=O)c2ccccc2Cl)cc1	-2.1	-0.3	-0.6	1.1	-0.5	4.5*
O=C1C(=O)c2ccccc2C(O)=C1c1ccccc1F	-1.6	-0.8	-1.1	0.1	-4.8	1.6
CCCCCN1CCCCC(NC(=O)c2ccc(F)cc2)C1=O (stereo unspecified)	-1.8	-0.6	-1.2	nt	-2.0	nt
COc1ccc(NS(=O)(=O)c2ccc(C(=O)N3CCC(C)CC3)cc2)cc1	-4.1	-2.2	-1.3	-3.3	0.1	-2.2
CN(c1ccc(NC(=O)CCc2cn(Cc3ccc(Br)cc3)c3ccccc23)cc1)c1ccccn1	-0.4	-1.1	-1.2	nt	0.4	nt
CC(C)(C)c1ccc(-c2noc(CCC(=O)NC3CC3)n2)cc1	-6.8	nt	-3.0	nt	-12.2	nt
CN1C(=O)[C@@]2(O[C@H]3C=CC=CN3C3=C2C(=O)CCC3)c2cccc(Br)c21	-2.0	-0.8	0.9*	nt	-1.7	nt
CCN(CC)CCNC(=O)c1cccc(NC(=O)C(=O)c2ccccc2NC(C)=O)c1	5.9*	0.4	-0.3	1.4	3.6	0.8
CC(C)(C)C(=O)Nc1cc(S(=O)(=O)Nc2ccc(Cl)cc2)ccc1O	-2.4	0.0	-0.9	-0.2	-3.3	4.3*
O=C1C2C3C=CC(CC3)C2S(=O)(=O)C2C3C=CC(CC3)C12 (stereo unspecified)	1.0	0.6	-0.8	-0.8	5.2	0.2
O=C(O)CCCC(=O)Nc1ccc(OCc2nc3ccccc3s2)cc1	3.5	0.6	0.8	5.9	10.4	0.2
Cc1ccc(NC(=O)COC(=O)CN2C(=O)C3CCCCC3C2=O)cc1S(=O)(=O)N1CCOCC1 (stereo unspecified)	2.2	-0.5	-1.6	3.4	-2.9	-0.7
Oc1[nH]c2ccccc2c1C=NCC1CCCO1 (stereo unspecified)	6.5*	-0.4	-0.6	-0.4	4.8	0.0
O=C(Nc1ccc(N=Nc2ccccc2)cc1)c1ccccc1Cl	2.2	3.9*	-0.8	4.8	11.3*	3.3
COc1ccc(NC(=O)/C(C#N)=C\c2ccc(N3CCOCC3)o2)cc1	0.8	0.5	-0.7	3.9	12.8*	-0.1
Fc1ccc2cc(-c3cccnc3)ncc2c1	-0.5	1.8	-1.0	2.0	6.9	3.2
COc1ccc(Nc2cc(C)nc3nc(C)nn23)c(OC)c1	-0.8	0.1	-0.5	-0.8	-2.0	5.1*
O=C(Nc1cccnc1Oc1ccc(Cl)cc1)c1cccc2ccccc12	0.6	0.2	-0.8	0.9	-0.9	6.0*
CCc1ccc(C(=O)Nc2ccc3c(c2)n(C)c(=O)n3C)cc1	-0.5	-0.2	-0.7	2.0	2.4	5.9*
CS(=O)(=O)Nc1cccc(-c2cnc3ccccc3n2)c1	5.5	1.0	-0.5	4.7	9.2	4.3*
CCN(CC)c1ccc(NC(=O)c2ccco2)cc1	4.4	4.1*	0.1	2.4	12.8*	0.6
SMILES	hcDAF12 agonist	DAX1 inh-1	ssDAF12 agonist	GAA850 FXN act	hgDAF12 agonist	DAX1 inh-2
COc1ccc(-c2cnc3c(c2)CCC3(C#N)C#N)cc1	-1.5	-0.2	-1.4	1.6	-3.5	7.3*
CCN(CC)CCn1c2ccccc2c2nc3ccccc3nc21	6.1*	-0.6	0.1	6.6	5.5	2.1
O=C(NCCCNCc1ccccc1)c1ccncc1	-1.0	0.4	-1.8	3.5	-1.1	-0.5
CCCC(=O)Nc1ccc(NC(=O)c2ccccc2OC)cn1	-0.4	0.8	-1.4	-0.1	-1.0	-1.3
NC(=O)c1ccc(NC(=O)CNC(=O)c2sc3ccccc3c2Cl)cc1	-1.7	-3.1	-0.9	0.3	-0.5	-1.0
Cc1cccn2cc(CCNC(=O)c3ccc(Br)o3)nc12	6.0*	0.7	1.3*	1.6	4.6	1.4
O=C(Nc1ccc(C(=O)O)cc1)/C(=C\c1ccc([N+](=O)[O-])cc1)NC(=O)c1ccc(Br)cc1	-0.3	1.7	-1.1	0.3	-0.4	0.4
C=CCn1c(C)cc(C(=O)Cn2ncc(Cl)c(Cl)c2=O)c1C	-2.3	-0.6	-1.4	-4.5	-4.2	3.0
CCCC(=O)Nc1ccc2c(c1)Cc1ccccc1-2	2.4	1.9	0.3	3.5	7.7	2.3
O=C(CSc1nnc(-c2cccs2)o1)Nc1cc(Cl)cc(Cl)c1	0.2	0.9	-1.0	nt	0.3	nt
C=CCN1C(=O)[C@@H](CC(=O)NCCCC)[C@]2(C(=O)OCC)CCCCC/C=C/12	1.1	-0.1	-1.3	nt	1.4	nt
C[C@@H]1CN([C@@H](C)CO)C(=O)c2c(c3ccccc3n2C)-c2ccccc2CO[C@H]1CN(C)S(=O)(=O)c1ccc(C(F)(F)F)cc1	-0.5	0.5	-0.8	-1.3	-0.8	-0.1
COc1ccc(NC(=O)OC(C)C)cc1	4.0	1.8	-0.4	4.1	11.1*	1.4
C/C(=N\Nc1ccc(Cl)c(C(=O)O)c1)c1ccc(N2CCOCC2)cc1	0.8	-0.3	-0.7	4.0	-0.1	0.3
O=C(CN1CCc2ccccc2C1)Nc1ccc(OC(F)(F)F)cc1	2.6	-0.3	-1.4	2.2	3.2	-0.7
COc1cccc(CNC(=O)CCNS(=O)(=O)c2cccc3nonc23)c1	-2.0	0.0	-1.2	2.6	-1.3	1.3
Cc1ccc(-c2nc3ccc(Cl)cn3c2Cc2ccsc2)cc1	3.4	4.2*	-0.1	nt	12.8*	nt
O=C(CSc1nnc(-c2ccccc2)n1-c1ccccc1)NN=Cc1ccc(-c2ccccc2)cc1	-1.0	-1.2	-1.1	nt	4.8	nt
CC(C)N1CCC2(CC1)Oc1ccc(Br)cc1C1CC(c3cccnc3)=NN12 (stereo unspecified)	1.7	1.2	-0.2	1.6	1.7	2.3
CC(=O)c1ccc(OCc2cc(C(=O)NC(C)c3cnn(C)c3)no2)cc1 (stereo unspecified)	1.4	3.4	-0.3	0.9	6.5	0.2
C=CCN1C(=O)[C@@H](CC(=O)NCCCOC)[C@]2(C(=O)OCC)CCCCC/C=C/12	0.1	0.5	-1.3	nt	0.2	nt
Cn1cccc1C(=O)NCCc1ccc(Cl)cc1	1.9	4.0*	-0.3	6.3	5.0	1.3
Cc1ccccc1C(=O)N[C@H](C(=O)N1CCC[C@H]1C(=O)NCCc1ccccc1Cl)C1CCCCC1	-0.9	-0.2	-1.5	nt	-2.4	nt
CC(=O)c1c(C)[nH]c(C(=O)Nc2ccc(Cl)c(S(=O)(=O)N(C)C)c2)c1C	2.0	1.7	-0.6	3.0	5.8	10.0*
